Screening data (PubChem)
Shown are actives, neighbours in structure and some others; about 8% of the full set was active somewhere.
HT1080 IDH1KD tx – HT-1080 IDH1 knockdown cell toxicity (counter line). AID 686971. Potency, µM (top dose mostly 46.1 µM), hits mostly cytotoxic. 360,000 compounds, 2% hits. HT-1080 IDH1 knockdown viability, ATP luminescence, 48 h
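Knockdown cells (IDH1KD HT-1080) received compounds 2 h after plating at 750 cells/well and were kept 48 h at 37 °C in 5% FBS RPMI. A CellTiter-Glo luminescence read gave % activity for curve fitting.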
KB-V1 MDR tox – kills drug-selected multidrug resistant KB-V1 cells. KB-V1 MDR cells viability, CellTiter-Glo, 72 h. Potency, µM (highest dose often 46.1 µM), actives largely listed as cytotoxic. 400,000 compounds, 3.4% hits. AID 1347076; further: nearly all actives have a fitted effect of over 60% in size
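In this primary screen, KB-V1 cells overexpressing P-gp are incubated with library compounds (lowest to highest concentration) for 72 h at 37 degrees C before a luminescent ATP viability read.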
SW480 rereplic – induces DNA re-replication in SW480 colon adenocarcinoma cells; SW480 DNA re-replication, Hoechst DNA content imaging, 48 h; Potency, µM (doses to about 46.1 µM), most hits filed as activators; 340,000 compounds, 1.8% hits; AID 624297; further: nearly all actives have a fitted effect of over 55% in size
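Compounds, transferred as 23 nL by pin tool, were incubated with cells for 48 hr; DNA content per nucleus was then quantified by Hoechst staining and fluorescence plate imaging.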
MCF10A rerep – induces DNA re-replication in MCF 10a normal breast cells; MCF 10A DNA re-replication, Hoechst nuclear intensity, 48 h; Potency, µM (top dose mostly 46.1 µM), actives largely listed as activators; 350,000 compounds, 2.9% hits; AID 624296; further: nearly all actives have a fitted effect of over 50% in size
HT1080-NT tox – kills 2HG-producing HT-1080-NT fibrosarcoma cells. HT-1080-NT fibrosarcoma viability, CellTiter-Glo ATP luminescence, 48 h. 360,000 compounds, 1.6% hits. Potency, µM (top dose mostly 46.1 µM), hits mostly cytotoxic;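 further: NT is the 2HG producing partner of a matched IDH1 knockdown line; nearly all actives have a fitted effect of over 55% in size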
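Compounds were tested in concentration-response format on HT-1080-NT cells for 48 hours at 37 degrees C. Cell viability came from CellTiter-Glo luminescence; curves were classified by r2, response magnitude and activity.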
KB-3-1 tox – kills parental KB-3-1 adenocarcinoma cells; Potency, µM (series often up to 46.1 µM), usual class: cytotoxic; 400,000 compounds, 1.4% hits; KB-3-1 viability, CellTiter-Glo ATP luminescence, 72 h; further: nearly all actives have a fitted effect of over 60% in size
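Screening of KB-3-1 cells (DMEM, 10% FBS, phenol-red free) ran from lowest to highest compound concentration; after 72 h at 37 °C viability was read luminescently and curves fitted.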
Hits are given with their value; n = inactive; u = inconclusive; x = no result given; [ ] = remark or other dose. The call rests on the fitted dose curve; in most records, active means well fitted curve in the direction sought with a large enough effect; inconclusive means small, poorly fitted or top-dose-only effect, or another doubt; inactive means no such curve, though single readings can be large; an effect the other way counts as inactive or inconclusive.

SMILES	HT1080 IDH1KD tx	KB-V1 MDR tox	SW480 rereplic	MCF10A rerep	HT1080-NT tox	KB-3-1 tox
Cc1cccc(OCCC(=O)NO)c1	n	x	x	x	u	x
O=C(NC1CCCCCC1)c1cc2c(=O)n3ccccc3nc2s1	n	n	18µM	21µM	u	n
Cc1ccc2c(c1)nnn2C1CCN(S(=O)(=O)c2ccc3ccccc3c2)CC1	u	21µM	n	n	u	n
O=C(Nc1cccc(-c2csc(Nc3ccc(Cl)cc3)n2)c1)c1ccccc1	u	n	n	n	u	n
CC1CCN(CCOc2cccc(Br)c2)CC1	n	n	n	n	n	n
CCCCCOc1ccc(Cn2c(=O)oc3ccc(C)cc32)cc1OC	x	u	x	x	x	n
Cc1cccc(NC(=O)CCCCCn2c(=O)[nH]c3ccsc3c2=O)c1	x	n	x	x	x	n
Cc1cc(C)cc(NC(=O)CCS(=O)(=O)c2cccc3nsnc23)c1	x	n	x	x	x	n
Cn1nnnc1SCCCNCc1ccccc1OCc1ccc(F)cc1	x	u	x	x	x	n
COc1ccc(-c2c(C#Cc3ccsc3)c3cc(-c4ccc5cc[nH]c5c4)ccc3n2C)cc1	n	u	u	2.3µM	n	n
Cc1oc2ncn(C)c(=O)c2c1C(=O)NCCCN(Cc1ccccc1)C(C)C	x	n	x	x	x	n
CCN(CC)c1ccc2cc(C(C)=O)c(=O)oc2c1	n	n	21µM	10µM	n	n
Cn1c(/C=N/NC(=O)c2ccccc2)nc2ccccc21	u	u	n	n	10µM	n
COC(=O)c1sccc1S(=O)(=O)N1CCN(c2cccc(C)c2C)CC1	x	n	x	x	x	n
CCN(CC(=O)Nc1ccccc1-c1ccccc1)Cc1nc2ccccc2c(=O)[nH]1	4.6µM	u	u	6.5µM	5.8µM	8.2µM
O=C(Cn1cnc2c(nnn2Cc2ccc(F)cc2)c1=O)N1CCCc2ccccc21	n	16µM	n	n	n	n
Brc1cc(Br)c[n+](CCc2ccccc2)c1	x	n	x	x	x	n
C/C(=C(/CCOC(=O)C(C)C)SS/C(CCOC(=O)C(C)C)=C(\C)N(C=O)Cc1cnc(C)nc1N)N(C=O)Cc1cnc(C)nc1N	x	x	n	n	x	x
CCc1cc(-c2nnn(CCC3COCCO3)c2CC)cc(CC)c1-c1cn(Cc2ccc3ccccc3c2)nn1 (centres undefined)	n	5.8µM	x	x	n	u
Cc1cccc(NC(=O)Cn2cc(C(=O)C3CCCCC3)c3ccccc32)c1	x	n	x	x	x	n
COC(=O)c1cc(C)nc(N)c1C#N	n	n	n	n	n	n
CC(C)Cn1c(N)c(C(=O)COC(=O)c2cc(C3CC3)nc3ccccc23)c(=O)n(C)c1=O	u	u	n	n	21µM	u
O=C(NCCCN1CCN(c2ccc(F)cc2)CC1)Nc1ccccc1Cl	x	n	x	x	x	n
CSc1ccc(C2CC(=O)Oc3c2c(=O)n(C)c2ccccc32)cc1 (centres undefined)	x	n	x	x	x	n
O=C1/C(=C\c2ccccc2)CCC/C1=C/c1ccccc1	u	u	u	15µM	u	u
SMILES	HT1080 IDH1KD tx	KB-V1 MDR tox	SW480 rereplic	MCF10A rerep	HT1080-NT tox	KB-3-1 tox
CC(C)c1ccc(NC(=S)NCCc2c[nH]c3ccccc23)cc1	u	u	n	15µM	n	u
C(=C\c1nccc2c1[nH]c1ccccc12)/c1ccccc1	u	n	12µM	u	u	u
CC1=CC(C)(C)N(S(=O)(=O)c2ccc(C)cc2)c2cc(C)ccc21	1.3µM	6.5µM	7.3µM	u	1µM	3.7µM
CC(=O)Nc1ccc(NC(=O)C2CCCN2S(=O)(=O)c2ccc3c(c2)CCCC(=O)N3)cc1 (centres undefined)	x	u	x	x	x	n
CCOC(=O)c1c(NC(=O)CSc2nnnn2-c2ccccc2)sc2c1CC(C)(C)NC2(C)C	23µM	n	u	u	u	n
CCCN(CCC)C(=O)Cn1nnc2sc(-c3ccccc3)cc2c1=O	x	n	x	x	x	n
CN(C)c1ccc(N=Nc2ccccc2C(=O)OCC(=O)N2CCCCCC2)cc1	n	3.3µM	n	u	n	u
COc1ccccc1C(CNC(=O)c1ccc(OCc2c(C)noc2C)cc1)N1CCCC1 (centres undefined)	n	u	n	u	n	u
